Data taken from PubChem BioAssay (Tox21).
Several values for one entry are separate records, joined by “and”; a condition that tells them apart may be missing. Equal entries are not always repeated. Results filed as inconclusive are left out. Entries that show only a call come without a potency. Unmarked numbers belong to inactive results. Activity calls are given as the source filed them. Calls follow the shape of the dose curve; as a rule, active = well fitted curve in the direction sought with a large enough effect in the repeat runs; inconclusive = weak or mixed curves; inactive = no such curve, though single readings can be large; an effect the other way counts as inactive or inconclusive.

Experiments:
[1] = qHTS assay to identify small molecule agonists of the RXR signaling pathway - cell viability counter screen (AID 1159529); also: nearly all actives have a fitted effect of over 50% in size;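 as to activity change, negative = cytotoxicity: HEK 293T cells carrying an RXR-alpha UAS beta-lactamase reporter; series mostly up to about 77 µM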
Procedure, shortened: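 HEK 293T RXRa-bla cells, 2% CS-FBS; 5 h settle; cpd 16 h 37 C, 5% CO2; CellTiter-Glo 30 min RT, luminescence. Tetraoctyl ammonium bromide as positive control.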

[2] = qHTS assay to identify small molecule antagonists of the retinoid acid receptor (RAR) signaling pathway - cell viability counter screen (AID 1159551); also: nearly all actives have a fitted effect of over 35% in size
Procedure, shortened: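 C3RL4 RARE-luciferase cells, 1,000/well, incubated overnight, then dosed with compound plus 1 uM retinol (final). After 6 hr at 37 C, viability read by CellTiter-Glo ATP luminescence following 30 min at room temperature.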

[3] = qHTS assay to identify small molecule antagonists of the retinoic acid receptor (RAR) signaling pathway (AID 1159552; also: nearly all actives have a fitted effect of over 50% in size)
Procedure, shortened: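 Cells of the C3RL4 line were seeded, incubated overnight, then dosed with compounds in DMSO followed immediately by retinol (1 uM final). Six hours later luciferase detection reagent went in; signal was measured after 30 min at RT.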
Potency is read from the fitted curve at half-maximal effect.

**Q.** Which Potency [1] does the source give for `CCC(C)Br` (centres undefined) here?
**A.** inactive

**Q.** For `CCCCn1cc[n+](C)c1.[Cl][Fe-]([Cl])([Cl])[Cl]`, which Potency [1] is on record?
**A.** inactive

**Q.** Which Potency [1] does the source give for `CCN(CC)CCN1C(=O)CN=C(c2ccccc2F)c2cc(Cl)ccc21` here?
**A.** inactive

**Q.** What about the Potency [2] of the same compound?
**A.** inactive

**Q.** For `CCN(CC)Cc1nccn1-c1ccc([N+](=O)[O-])cc1C(=O)c1ccccc1Cl`, which Potency [1] is on record?
**A.** inactive

**Q.** And the Potency [2]?
**A.** inactive

**Q.** With `O=c1c2ccccc2c(=O)c2c1cc(Cl)c1[nH]c3c([nH]c12)c(Cl)cc1c(=O)c2ccccc2c(=O)c13` as the compound, how does the Potency [1] read?
**A.** inactive

**Q.** And the Potency [2]?
**A.** inactive

**Q.** For `[C-]1=CC=CC1.[Cl][Zr+2][Cl].c1cc[cH-]c1`, which Potency [1] is on record?
**A.** inactive

**Q.** With `Nc1cc(Cl)ccc1Cl` as the compound, how does the Potency [1] read?
**A.** inactive

**Q.** Which Potency [1] does the source give for `CC(=O)O.CC(=O)O.CC(=O)O.CC(=O)O.CC(=O)O.CC(=O)O.CC(=O)O.O.O.[Cr].[Cr].[Cr]` here?
**A.** inactive

**Q.** And the Potency [2]?
**A.** inactive

**Q.** Which Potency [1] does the source give for `CCCCn1cc[n+](C)c1` (tested in a mixture with another compound) here?
**A.** inactive

**Q.** For `OCC(Br)CBr` (centres undefined), which Potency [1] is on record?
**A.** inactive

**Q.** And the Potency [2]?
**A.** inactive

**Q.** With `O=C(O)[C@H](O)[C@@H](O)C(=O)O` as the compound, how does the Potency [1] read?
**A.** inactive

**Q.** What about the Potency [2] of the same compound?
**A.** inactive

**Q.** Which Potency [1] does the source give for `CN=C=O` here?
**A.** inactive

**Q.** What about the Potency [2] of the same compound?
**A.** inactive

**Q.** For `COc1ccc2c(c1OC)C(=O)O[C@@H]2[C@H]1c2cc3c(cc2CCN1C)OCO3`, which Potency [1] is on record?
**A.** inactive

**Q.** And the Potency [2]?
**A.** inactive

**Q.** With `CSC1=N[C@@](C)(c2ccccc2)C(=O)N1Nc1ccccc1` as the compound, how does the Potency [1] read?
**A.** inactive

**Q.** And the Potency [2]?
**A.** inactive

**Q.** With `C=Cc1cccc(CCl)c1` as the compound, how does the Potency [1] read?
**A.** inactive

**Q.** What does the source list for `CC(=O)[O-].CC(=O)[O-].[Co+2]`?
**A.** Potency [1]: inactive; Potency [2]: inactive

**Q.** With `CC(Cc1ccc(OCC(=O)O)cc1)NCC(O)c1csc(C(F)(F)F)n1` (centres undefined) as the compound, how does the Potency [1] read?
**A.** inactive

**Q.** Which Potency [1] does the source give for `[Cl-].[Cl-].[Sn+2]` here?
**A.** inactive

**Q.** And the Potency [2]?
**A.** inactive

**Q.** For `CNN`, which Potency [1] is on record?
**A.** inactive

**Q.** With `CCN(CC)C(=S)S` as the compound, how does the Potency [1] read?
**A.** 19.4 µM (active)

**Q.** Which Potency [1] does the source give for `O=S1(=O)OCC2C(CO1)C1(Cl)C(Cl)=C(Cl)C2(Cl)C1(Cl)Cl` (centres undefined) here?
**A.** 43.6 µM (active)

**Q.** Which results are given for `C=CCBr`?
**A.** Potency [1]: inactive; Potency [2]: inactive

**Q.** Which results are given for `CC(=O)[O-].CC(=O)[O-].CC(=O)[O-].[Sb+3]`?
**A.** activity change, negative = cytotoxicity [1]: 2.3% [at 2.72 µM]; activity change, negative = cytotoxicity [2]: 3.99% [at 3.27 µM]

**Q.** What does the source list for `Cc1cnc2c(C(=O)O)c(Cl)ccc2c1`?
**A.** Potency [1]: inactive; Potency [2]: inactive

**Q.** Which Potency [1] does the source give for `N#Cc1c[nH]cc1-c1cccc2c1OC(F)(F)O2` here?
**A.** inactive

**Q.** What about the Potency [2] of the same compound?
**A.** inactive

**Q.** For `CC(C)=CC1C(C(=O)OC(C#N)c2cccc(Oc3ccccc3)c2)C1(C)C` (centres undefined), which Potency [1] is on record?
**A.** inactive

**Q.** With `CC(O)C(=O)[O][Hg][c]1ccccc1` (centres undefined) as the compound, how does the Potency [1] read?
**A.** 1.95 µM (active)

**Q.** And the Potency [2]?
**A.** 13.7 µM (active)

**Q.** For `ClC1=C(Cl)[C@]2(Cl)[C@H]3[C@H]([C@@H]4C=C[C@H]3C4)[C@@]1(Cl)C2(Cl)Cl`, which Potency [1] is on record?
**A.** 49 µM (active)

**Q.** And the Potency [2]?
**A.** inactive

**Q.** What does the source list for `CNC(=O)O/N=C(\C)C(C)S(C)(=O)=O` (centres undefined)?
**A.** Potency [1]: inactive; Potency [2]: inactive

**Q.** With `CCC[CH2][Sn]([CH2]CCC)([CH2]CCC)[O][Sn]([CH2]CCC)([CH2]CCC)[CH2]CCC` as the compound, how does the Potency [1] read?
**A.** 0.479 µM (active)

**Q.** And the Potency [2]?
**A.** 1.5 µM (active)

**Q.** For `Cc1ccc(C)c2ccccc12`, which Potency [1] is on record?
**A.** inactive

**Q.** For `CCCC[N+]1(C)CCCC1` (tested in a mixture with another compound), which Potency [1] is on record?
**A.** inactive

**Q.** And the Potency [2]?
**A.** inactive

**Q.** For `CC[C@H](C)[C@H]1O[C@]2(C=C[C@@H]1C)C[C@@H]1C[C@@H](C/C=C(\C)[C@@H](O[C@H]3C[C@H](OC)[C@@H](O[C@H]4C[C@H](OC)[C@@H](NC)[C@H](C)O4)[C@H](C)O3)[C@@H](C)/C=C/C=C3\CO[C@@H]4[C@H](O)C(C)=C[C@@H](C(=O)O1)[C@]34O)O2`, which Potency [1] is on record?
**A.** 4.36 µM (active)

**Q.** Which Potency [1] does the source give for `CO/N=C(/C1=NOCCO1)c1ccccc1Oc1ncnc(Oc2ccccc2Cl)c1F` here?
**A.** inactive

**Q.** What about the Potency [2] of the same compound?
**A.** inactive

**Q.** With `CC(=O)C(Cl)C(=O)N(C)C` (centres undefined) as the compound, how does the Potency [1] read?
**A.** inactive

**Q.** And the Potency [2]?
**A.** inactive

**Q.** With `COP(=S)(OC)Oc1ccc([N+](=O)[O-])c(C)c1` as the compound, how does the Potency [1] read?
**A.** inactive

**Q.** And the Potency [2]?
**A.** inactive

**Q.** With `O.O.O.O.O.O.O.O=S(=O)([O-])[O-].[Co+2]` as the compound, how does the Potency [1] read?
**A.** inactive

**Q.** And the Potency [2]?
**A.** inactive

**Q.** Which Potency [1] does the source give for `CC(=O)[O-].CC(=O)[O-].O.O.[Zn+2]` here?
**A.** inactive

**Q.** Which Potency [1] does the source give for `CC(C)C(Br)C(=O)NC(N)=O` (centres undefined) here?
**A.** inactive

**Q.** Which Potency [1] does the source give for `CC[C@]1(O)CC[C@H]2[C@@H]3CCC4=CCCC[C@@H]4[C@H]3CC[C@@]21C` here?
**A.** inactive

**Q.** And the Potency [2]?
**A.** inactive

**Q.** What does the source list for `C[C@]12C/C(=C/O)C(=O)C[C@@H]1CC[C@@H]1[C@@H]2CC[C@@]2(C)[C@H]1CC[C@]2(C)O`?
**A.** Potency [1]: 24.8 µM (active); Potency [2]: inactive; Potency [3]: 24.6 µM (active) and 26.6 µM (active)

**Q.** For `O.O.O.O.O.O.O=S(=O)([O-])[O-].[Ni+2]`, which Potency [1] is on record?
**A.** inactive

**Q.** What about the Potency [2] of the same compound?
**A.** inactive

**Q.** With `COC(=O)/C=C(\C)OP(=O)(OC)OC` as the compound, how does the Potency [1] read?
**A.** inactive

**Q.** And the Potency [2]?
**A.** inactive

**Q.** And the Potency [3]?
**A.** inactive

**Q.** Which Potency [1] does the source give for `Clc1ccc(C2(Cn3cncn3)OCCO2)c(Cl)c1` here?
**A.** inactive

**Q.** And the Potency [2]?
**A.** inactive

**Q.** Which results are given for `CSC(C)(C)/C=N/O`?
**A.** Potency [1]: inactive; Potency [2]: inactive

**Q.** With `O=C1C2(Cl)C3(Cl)C4(Cl)C(Cl)(Cl)C5(Cl)C3(Cl)C1(Cl)C5(Cl)C24Cl` (centres undefined) as the compound, how does the Potency [1] read?
**A.** 24.1 µM (active) and 41.8 µM (active)

**Q.** And the Potency [2]?
**A.** 47.8 µM (active)

**Q.** And the Potency [3]?
**A.** 21.3 µM (active) and 29.3 µM (active)

**Q.** What does the source list for `CCOP(=O)(OCC)Oc1cc(C)nc(C(C)C)n1`?
**A.** Potency [1]: inactive; Potency [2]: inactive

**Q.** Which results are given for `Clc1ccc(C(Cl)(Cl)Cl)cc1Cl`?
**A.** Potency [1]: inactive; Potency [2]: inactive

**Q.** Which results are given for `BrCC(Br)(Br)Br`?
**A.** Potency [1]: inactive; Potency [2]: inactive; Potency [3]: inactive

**Q.** With `Cc1nn(-c2cc(NS(C)(=O)=O)c(Cl)cc2Cl)c(=O)n1C(F)F` as the compound, how does the Potency [1] read?
**A.** inactive

**Q.** And the Potency [2]?
**A.** inactive

**Q.** With `N#CSCc1ccccc1` as the compound, how does the Potency [1] read?
**A.** inactive

**Q.** What about the Potency [2] of the same compound?
**A.** inactive

**Q.** What about the Potency [3] of the same compound?
**A.** 48.8 µM (active)

**Q.** For `COP(=S)(NC(C)C)Oc1ccc(C)cc1[N+](=O)[O-]` (centres undefined), which Potency [1] is on record?
**A.** inactive

**Q.** What about the Potency [2] of the same compound?
**A.** inactive

**Q.** What does the source list for `CC(=O)[O][Sn]([c]1ccccc1)([c]1ccccc1)[c]1ccccc1`?
**A.** Potency [1]: 0.138 µM (active); Potency [2]: 7.7 µM (active)

**Q.** For `Cc1ccc2cc3c(ccc4ccccc43)c3c2c1CC3`, which Potency [1] is on record?
**A.** inactive

**Q.** And the Potency [2]?
**A.** inactive

**Q.** And the Potency [3]?
**A.** inactive

**Q.** Which Potency [1] does the source give for `CCNS(=O)(=O)C(F)(F)C(F)(F)C(F)(F)C(F)(F)C(F)(F)C(F)(F)C(F)(F)C(F)(F)F` here?
**A.** inactive

**Q.** What about the Potency [2] of the same compound?
**A.** inactive

**Q.** And the Potency [3]?
**A.** inactive

**Q.** Which Potency [1] does the source give for `CNC(=O)/C=C(\C)OP(=O)(OC)OC` here?
**A.** inactive

**Q.** And the Potency [2]?
**A.** inactive
